E coli growth-1: bacterial growth inhibition, counter-screen for AddAB inhibitors | 0.27% of 330,000 active | AID 449728 | inhibition, % at 11.9 µM | E. coli V3065 growth, OD600 absorbance, 18 h;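 active means inhibition above the campaign's mean inhibition across all tested compounds plus 3 SD, cut at about 9.9% in these data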;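 further: uninfected addAB+ strain grown without phage in ampicillin broth; 0% = DMSO wells and 100% = ciprofloxacin 0.95 µg/ml wells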
E coli growth-2: E. coli growth inhibition. Escherichia coli growth, OD600, 23 h; active compounds read low. AID 1053175. 0.21% of 330,000 active. OD600 absorbance (concentration not given with the values);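 active means OD600 absorbance below the run mean of sample wells minus 3.6 SD, in any replicate, cut at about 0.56 in these data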
AddAB inh: less growth of phage-infected E. coli with AddAB; E. coli expressing H. pylori AddAB, absorbance growth; inhibition, % at 11.9 µM; 0.29% of 330,000 active; AID 435030; in the data active means inhibition above about 12%;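 further: 0% = vehicle wells of infected cells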
phage Ecoli inh: E. coli growth loss with phage present. growth absorbance. AID 651602. 0.26% of 360,000 active. inhibition, % at 11.9 µM; in the data active means inhibition above about 11%
Tat transport: E. coli Tat transport inhibition; E. coli MC4100 TorA-mCherry Tat export, fluorescence; inhibition, % at 10 µM; 0.036% of 340,000 active; AID 488895;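 active means mean replicate inhibition at least 50% and at least half of replicates individually reaching 50%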;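 further: exported cargo escapes ClpAP degradation while cytoplasmic cargo is degraded and loses fluorescence; 0% = median of neutral control wells and 100% = median of NaSCN control wells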
AddAB confirm: confirmation screen: growth loss of phage-infected E. coli expressing H. pylori AddAB; 64% of 880 active; shares compounds with AddAB inh; inhibition, % at 11.9 µM; E. coli V3065 expressing H. pylori AddAB, T4 phage, OD; T4 phage with gene 2 nonsense mutations; AID 488942;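 active means mean inhibition above a set limit taken from the earlier primary screen, cut at about 13% in these data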;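 further: higher means less bacterial growth since AddAB block lets phage replicate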
RecBCD counter: AddAB counter-screen: growth loss of RecBCD+ E. coli infected with mutant T4 phage; shares compounds with AddAB inh; inhibition, % at 11.9 µM; 73% of 880 active; E. coli V66 + mutant T4 phage, OD growth;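 active means mean inhibition above the mean of solvent-only control wells plus 3 SD, cut at about 4% in these data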;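 further: optical density read after an 18 h incubation at 37 °C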
Bact viability: reduces bacterial viability, AddAB inhibitor counter-screen. inhibition, % at 11.9 µM. absorbance (AddAB counterscreen). AID 488956. 35% of 880 active. shares compounds with AddAB inh; in the data active means inhibition above about 25%
RecBCD conf: confirmation: growth loss of phage-infected RecBCD+ E. coli (RecBCD inhibitor screen); shares compounds with phage Ecoli inh; inhibition, % at 11.9 µM; AID 651982; E. coli V66 + T4 2- phage, growth OD; 45% of 890 active;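 active means mean inhibition over triplicates exceeding the hit threshold derived in the original primary screen, cut at about 11% in these data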
Ecoli viability: bacterial viability inhibition counter-screen for RecBCD; shares compounds with phage Ecoli inh; E. coli viability, absorbance (OD) growth; inhibition, % at 11.9 µM; 29% of 890 active; in the data active means inhibition above about 20%;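 further: E. coli strain V66 grown with compound alone and no phage infection; 0% = bacteria with DMSO vehicle only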
AddAB counter: growth loss of phage-infected AddAB E. coli, RecBCD counter-screen. AID 651984. 45% of 890 active. inhibition, % at 11.9 µM. shares compounds with phage Ecoli inh. E. coli expressing H. pylori AddAB + T4 phage, OD growth; gene 2 mutant T4, recBCD-deleted host;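 active means mean inhibition above the solvent-only control wells' mean plus 3 SD, cut at about 22% in these data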;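 further: higher means less bacterial growth from phage killing when AddAB is blocked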
* = called active by the depositor; x = not tested or not shown. Rows were chosen to be rich in hits. Some 0.51% of all compounds tested hit in one or more screens of this group.

SMILES	E coli growth-1	E coli growth-2	AddAB inh	phage Ecoli inh	Tat transport	others
COC(=O)C1C(O)C(C)C(O)C(C)C=CC=C(C)C(=O)Nc2c(C)c(OC(C)=O)c3c(c2O)C(=O)C(C)=C2OCOC(=C23)C(C)=CC(C)(O)C(O)C(C)C1O (stereo not given)	x	0.12*	x	x	x
CC1OC(OC2CC(O)[C@]3(CO)C4C(O)C[C@]5(C)C(C6COC(=O)C6)CC[C@]5(O)C4CC[C@]3(O)C2)C(O)C(O)C1O (stereo not given in full)	x	0.7	x	x	x
Oc1c(Br)c(Br)c(Br)c(Br)c1Br	15*	x	18*	x	-2	AddAB confirm=22*;RecBCD counter=20*;Bact viability=21
CCN(CC)S(=O)(=O)c1ccc(N=Cc2c(O)n(-c3ccccc3)c(=O)[nH]c2=O)cc1	1	0.72	0	2	-9
CN1OCC2COc3ccc4ccccc4c3C21 (stereo not given)	x	0.72	x	x	x
Cc1nc2c(=O)n(C)c(=O)nc-2n(C)n1	42*	0.049*	41*	42*	-16	AddAB confirm=48*;RecBCD counter=39*;Bact viability=42*;RecBCD conf=43*;Ecoli viability=48*;AddAB counter=61*
COC(=O)C1=C(c2cccc(OCc3ccccc3)c2)CC2CCC1N2C(=O)NCc1ccc(Cl)cc1 (stereo not given)	x	0.67	x	x	x
c1ccc(-c2nc(N3CCOCC3)s[n+]2-c2ccccc2)cc1	3	0.52*	4	2	-2
Cc1ccc(C[n+]2c(-c3ccc(C)cc3)cc(-c3ccc(C)cc3)cc2-c2ccc(C)cc2)cc1	25*	0.41*	16*	x	-3	AddAB confirm=55*;RecBCD counter=12*;Bact viability=13
Cc1ccccc1[N+](=O)[O-]	-4	0.68	0	2	6
C=CCN1CC[C@]23c4c5ccc(O)c4OC2C(=NNC(=O)c2ccccc2)CC[C@@]3(O)C1C5 (stereo not given in full)	x	0.71	x	x	x
C1=C(CCNCc2ccccc2)CCCC1	-1	0.45*	3	6	-5
CNC(=O)ON=Cc1nn(C(=O)C(C)(C)C)cc1Br	x	0.65	x	x	x
COc1cc2cc(C(=O)N3CC(COS(C)(=O)=O)c4ccc(O)cc43)[nH]c2c(OC)c1OC (stereo not given)	x	x	x	x	58*
CCCN(CCC)C1Cc2cc(OC)c(OC)cc2C1	99*	0.68	98*	5	-9	AddAB confirm=-5;RecBCD counter=1;Bact viability=-2
Cc1cc([N+](=O)[O-])c2ccccc2[n+]1[O-]	21*	0.48*	28*	x	-17	AddAB confirm=99*;RecBCD counter=11*;Bact viability=33*
CNc1cc(Cl)c2nonc2c1[N+](=O)[O-]	x	0.46*	x	8	-37
CN(C)C1C(=O)C(C(N)=O)=C(O)[C@@]2(O)C(=O)C3=C(O)c4c(O)cccc4[C@@](C)(O)C3CC12 (stereo not given in full)	x	0.065*	x	x	x
COC(=O)C1=C(c2cccc(C#N)c2)CC2CCC1N2C(=O)NCc1ccco1 (stereo not given)	x	0.72	x	x	x
O=c1[nH]c(=S)n(C2CC2)c(O)c1C=NCc1ccc(F)cc1	15*	0.53	27*	2	-1	AddAB confirm=62*;RecBCD counter=0;Bact viability=26*
CN(C)C1C(=O)C(C(N)=O)=C(O)[C@@]2(O)C(=O)C3=C(O)c4c(O)cccc4[C@@](C)(O)C3C(O)C12 (stereo not given in full)	x	0.07*	x	x	x
Clc1ccc(C(c2ccc(Cl)cc2)n2cc[n+](CC(OCc3ccc(Cl)cc3Cl)c3ccc(Cl)cc3Cl)c2)cc1 (stereo not given)	5	0.094*	0	7	15
C[C@]12CCC3C(CCC4=CC(=NOCC(=O)NC(CCC(=O)O)C(=O)O)CC[C@@]43C)C1CCC2O (stereo not given in full)	x	0.73	x	x	x
CC12CC[C@H]3[C@@H](CCC4(O)C[C@H](O)CCC34C=NNC(=O)c3ccccc3O)C1(O)CCC2C1=CC(=O)OC1 (stereo not given in full)	x	0.7	x	x	x
O=c1[nH]c(=O)n(-c2ccc(Cl)cc2)c(O)c1C=Nc1ccc(S(=O)(=O)Nc2nccs2)cc1	3	x	9	12*	5	RecBCD conf=6;Ecoli viability=4;AddAB counter=25*
SMILES	E coli growth-1	E coli growth-2	AddAB inh	phage Ecoli inh	Tat transport	others
COC(=O)C1=C(c2ccc(OC)c(OC)c2)CC2CCC1N2C(=O)NC1Cc2ccccc2C1 (stereo not given)	x	0.67	x	x	x
CCn1nc(-c2ccccc2)nc2c(=O)n(C)c(=O)nc1-2	3	0.61	3	x	-6
O=c1[nH]c(=S)n(C2CC2)c(O)c1C=NCc1cccnc1	0	0.66	0	x	x
Oc1ccc(C=NNP(=S)(c2ccccc2)c2ccccc2)c(O)c1O	x	0.71	x	x	x
CN1/C(=C\C=C\C2=[N+](C)c3ccc4ccccc4c3C2(C)C)C(C)(C)c2ccccc21	51*	x	30*	x	x	AddAB confirm=77*;RecBCD counter=66*;Bact viability=78*
Fc1ccc(CNCCc2ccccc2)cc1	1	0.68	2	5	-2
O=P(C(=NO)N1CCCCC1)(N1CCOCC1)N1CCOCC1	x	0.71	x	x	x
CN1CCN(c2ccc([N+](=O)[O-])c3no[n+]([O-])c23)CC1	103*	0.057*	102*	30*	51*	AddAB confirm=101*;RecBCD counter=19*;Bact viability=89*;RecBCD conf=14*;Ecoli viability=17;AddAB counter=101*
NC(=N[N+](=O)[O-])N1CCN(C(=O)Oc2ccc([N+](=O)[O-])cc2)CC1	x	0.62	x	x	x
CCCNC1=C(C)C(=O)C2=C(C1=O)C(COC(N)=O)[C@]1(OC)C3NC3CN21 (stereo not given in full)	46*	0.13*	44*	23*	9	AddAB confirm=98*;RecBCD counter=45*;Bact viability=82*
CC1CCC2C(C)C(=O)OC3OC4(C)CCC1C32OO4 (stereo not given)	1	0.43*	1	3	-2
O=[N+]([O-])c1ccc(N2CCCC2)cc1NN=C1CN2CCC1CC2	x	0.73	x	x	x
COc1cc2c3cc1Oc1cc(ccc1O)CC1c4c(cc(OC)c(O)c4Oc4cccc(c4)CC3N(C)CC2)CC[N+]1(C)C (stereo not given)	x	0.7	x	x	x

Screens from PubChem BioAssay.
